# According to PubChem BioAssay (NCI):
# This is part of a sample that, as a whole, favours compounds with a hit. Of some 79,000 tested, about 15% had one in any assay. The source made the active and inactive calls. Rule as the data show it: active = growth inhibition above about 70%; inactive = the rest.
# Key:
# [1] = NCI Yeast Anticancer Drug Screen. Data for the rad50 strain (AID 155);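 also: 0% = growth of vehicle-only cultures of the same strain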; settings: S. cerevisiae rad50 strain growth inhibition; at 50.0 µM; stronger effect = higher value
# Summary of the method: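 Vehicle-treated cultures provide the reference for the growth inhibition reported for compound-exposed, repair-deficient yeast.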
# [2] = NCI Yeast Anticancer Drug Screen. Data for the mec2-1 strain (AID 157); settings: S. cerevisiae mec2-1 strain, at 50.0 µM, stronger effect = higher value
# Summary of the method: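 Cells of the genetically defined mec2-1 yeast strain are incubated with test compound. Inhibition of growth is calculated against vehicle-treated controls.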
# [3] = NCI Yeast Anticancer Drug Screen. Data for the sgs1 mgt1 strain (AID 161);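 also: 0% = growth of cultures given vehicle only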; settings: S. cerevisiae sgs1 mgt1 strain, at 50.0 µM, stronger effect = higher value
# Summary of the method: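 Inhibition of yeast growth, normalised to vehicle-treated controls, is reported for a strain bearing genetic alterations in DNA damage repair.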
# [4] = NCI Yeast Anticancer Drug Screen. Data for the cln2 rad14 strain (AID 165);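 also: 0% = growth equal to vehicle treated cultures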; settings: S. cerevisiae cln2 rad14 strain, at 50.0 µM, stronger effect = higher value
# Summary of the method: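 The screen exposed genetically defined yeast (cln2 rad14) to test compounds and scored growth inhibition relative to vehicle-treated controls.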
# [5] = NCI Yeast Anticancer Drug Screen. Data for the bub3 strain (AID 167); settings: S. cerevisiae bub3 mutant strain, at 50.0 µM, stronger effect = higher value
# Summary of the method: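 Mutant yeast screening strain plus compound; vehicle-treated cultures serve as the 0% inhibition reference.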
# [6] = NCI Yeast Anticancer Drug Screen. Data for the mlh1 rad18 strain (AID 175); settings: S. cerevisiae mlh1 rad18 strain growth inhibition; at 50.0 µM; stronger effect = higher value
# Summary of the method: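 Compound-treated yeast growth, normalised to vehicle controls. Strain bears defined DNA repair mutations.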
Structure (SMILES),growth inhibition [1],growth inhibition [2],growth inhibition [3],growth inhibition [4],growth inhibition [5],growth inhibition [6]
CC1(C)OC2OC(CI)C3OC(C)(C)OC3C2O1 (stereo unspecified),5.7% (inactive),2.8% (inactive),-1.75% (inactive),34.5% (inactive),12.6% (inactive),-1.45% (inactive)
Cc1nc2c(-c3ccccc3)[nH]c(C)c2c(=O)o1,-17.2% (inactive),-40.1% (inactive),-31.9% (inactive),-8.8% (inactive),-18.5% (inactive),-24.4% (inactive)
COc1ccc(CC2COC(=O)C2Cc2ccc(OC)c(OC)c2)cc1OC (stereo unspecified),6.35% (inactive),5.95% (inactive),-17.6% (inactive),-11.6% (inactive),8.1% (inactive),12.8% (inactive)
C#CCNCCCn1c(=O)nc2n(-c3ccccc3)c3ccccc3nc-2c1=O,56% (inactive),19.2% (inactive),27.1% (inactive),29.4% (inactive),0.55% (inactive),43% (inactive)
CC1(CCOCc2ccccc2)NC(=O)NC1=O (stereo unspecified),-32.2% (inactive),-8.4% (inactive),-44.4% (inactive),-33% (inactive),-13.2% (inactive),-19.9% (inactive)
O=C(NCCCl)Nc1[nH]c(=O)ncc1I,-6.55% (inactive),-6.7% (inactive),1.1% (inactive),-10.3% (inactive),-8.75% (inactive),-7.95% (inactive)
O=C(NC(=S)Nc1cccc(Cl)c1)c1ccccc1,15.9% (inactive),26.5% (inactive),33.3% (inactive),-7.3% (inactive),46.2% (inactive),12.4% (inactive)
C=C(Cl)C(Cl)(CBr)CCC(Cl)C(C)C (stereo unspecified),65% (inactive),15.5% (inactive),85.2% (active),73.7% (active),75.6% (active),72% (active)
Cc1ccc[n+]([O-])c1Cl,1.55% (inactive),14.2% (inactive),-8.55% (inactive),-34.2% (inactive),11.2% (inactive),4.2% (inactive)
CSCC[C@H](NC(C)=O)B1OCCO1,9.85% (inactive),21.4% (inactive),2.95% (inactive),6.05% (inactive),-4.6% (inactive),19.5% (inactive)
O=[N+]([O-])C1(CO)COC2(OC1)c1ccccc1-c1ccccc12,0.5% (inactive),-7.2% (inactive),-21.6% (inactive),11.8% (inactive),-26.8% (inactive),-0.25% (inactive)
CCCCOB(OCCCC)Oc1c(C(C)(C)C)cc(C)cc1C(C)(C)C,1.5% (inactive),-14.2% (inactive),-2.55% (inactive),15.5% (inactive),-10.2% (inactive),-3% (inactive)
Cc1cc(=O)[nH]c2ccc(-c3ccc4[nH]c(=O)cc(C)c4c3)cc12,21.4% (inactive),-17.2% (inactive),31.3% (inactive),5.15% (inactive),23.1% (inactive),18% (inactive)
CC(C)SCC(N)C(=O)O (stereo unspecified),-17.8% (inactive),-10.7% (inactive),-2.65% (inactive),-15% (inactive),-11.8% (inactive),-15.8% (inactive)
COC(OC)c1cccc2c1C1(O)CCC3(CC21)OCCCCO3 (stereo unspecified),-9.35% (inactive),-26.4% (inactive),-42.5% (inactive),-11.6% (inactive),-42.9% (inactive),-23.1% (inactive)
CCOc1ccc2nc(NC(=O)C(=O)C(C#N)CC(C)(C)C=O)sc2c1 (stereo unspecified),-13.8% (inactive),-22.8% (inactive),-17.6% (inactive),7.7% (inactive),-12.6% (inactive),-28.1% (inactive)
COc1cc2c(c3c1c(=O)c1ccc(F)cc1n3C)C=CC(C)(C)O2,-4.35% (inactive),-28.6% (inactive),-16.9% (inactive),-23.9% (inactive),-7.7% (inactive),-5.6% (inactive)
Cc1cn(C2CC(O)C(CO)O2)c(=O)nc1N1CCCC1 (stereo unspecified),-4.2% (inactive),-7.4% (inactive),-12.9% (inactive),-8.55% (inactive),-0.4% (inactive),0.55% (inactive)
Cc1cc(-c2ccc([NH2+][B-](F)(F)F)c(C)c2)ccc1[NH2+][B-](F)(F)F,-9.15% (inactive),-3.15% (inactive),-11.6% (inactive),-58.6% (inactive),3.45% (inactive),-11.2% (inactive)
COC(=O)Oc1nn(C(=O)OC)c(=O)c2ccccc12 (tested in a mixture with another compound),-5.85% (inactive),3.1% (inactive),3% (inactive),-0.8% (inactive),11.3% (inactive),33.5% (inactive)
CC(=O)N1CCC(=O)c2ccccc21,11.3% (inactive),14.3% (inactive),-1.8% (inactive),6.1% (inactive),-24.3% (inactive),-5.35% (inactive)

Structure (SMILES),growth inhibition [1],growth inhibition [2],growth inhibition [3],growth inhibition [4],growth inhibition [5],growth inhibition [6]
Cc1cccc(CC(O)c2ccc(C=O)cc2)n1 (stereo unspecified),20.6% (inactive),14.7% (inactive),6.75% (inactive),5.65% (inactive),14.4% (inactive),37.5% (inactive)
O=S(=O)(Nc1cc(C(F)(F)F)ccc1Cl)c1ccc(F)cc1,-24.3% (inactive),-22.4% (inactive),-34.4% (inactive),7.5% (inactive),-32.6% (inactive),-8% (inactive)
CCOC(=O)c1nc2cc(N3CCOCC3)c(F)cc2[nH]c1=O,16.9% (inactive),23.6% (inactive),23.2% (inactive),3.45% (inactive),28.2% (inactive),34% (inactive)
CCCC(C)OC(=O)Nc1cccc(O)c1 (stereo unspecified),-2.3% (inactive),-10.9% (inactive),-5.3% (inactive),-10.9% (inactive),-21.5% (inactive),-5.05% (inactive)
N#CC1(N=Cc2ccc3c(c2)OCO3)c2ccccc2-c2ccccc21,15.2% (inactive),6.85% (inactive),5.8% (inactive),-9.35% (inactive),8.55% (inactive),4.95% (inactive)
COc1cc(CNc2cnc3cc(N)ccc3n2)cc(OC)c1OC,-32.5% (inactive),-26.8% (inactive),-66.3% (inactive),-18% (inactive),-21.7% (inactive),-30.6% (inactive)
COc1ccc(C(=O)O/N=C2/CCC/C2=C\c2ccccc2)cc1,13.8% (inactive),13.2% (inactive),33.6% (inactive),26.4% (inactive),10.9% (inactive),8.4% (inactive)
CC(=O)NC1C(=O)N(c2ccccc2)N=C1C (stereo unspecified),15.6% (inactive),-6.05% (inactive),-0.7% (inactive),22.6% (inactive),-6.5% (inactive),9.85% (inactive)
CCB1OC2C(COC(C)=O)OC(OC(C)=O)C2O1 (stereo unspecified),-7.4% (inactive),-9.6% (inactive),-9.55% (inactive),-9.25% (inactive),-6.9% (inactive),-10.1% (inactive)
CC(=O)NNc1nc(C)c(C(=O)/C=C/C=C/c2ccccc2)s1,-3.8% (inactive),39% (inactive),10.7% (inactive),10.3% (inactive),13.1% (inactive),-21.8% (inactive)
COc1ccc(OC)c(N=Nc2c(C)nc(N)nc2C)c1,11.3% (inactive),4.4% (inactive),7.85% (inactive),-32.6% (inactive),19.6% (inactive),10.2% (inactive)
CC(=O)NCC(O)c1ccc([N+](=O)[O-])cc1 (stereo unspecified),-23.3% (inactive),-31.1% (inactive),1.4% (inactive),7% (inactive),-14.1% (inactive),-23% (inactive)
O=C(O)Cc1cc(CC(=O)O)cc(CC(=O)O)c1,-3.8% (inactive),-18.8% (inactive),6.05% (inactive),5.2% (inactive),1.6% (inactive),-17.9% (inactive)
CC(=O)N(C(C)=O)n1c(Cc2ccc(C)cc2)nn(C(C)=O)c1=O,-26.9% (inactive),15.2% (inactive),-16.9% (inactive),13.3% (inactive),-1.75% (inactive),-27.9% (inactive)
COc1ccc(C(=O)CC(C#N)c2ccccc2Cl)cc1 (stereo unspecified),19.8% (inactive),39% (inactive),41.2% (inactive),13.1% (inactive),64% (inactive),8.6% (inactive)
O=C(O)c1ccccc1C(=O)OCC1CCc2ccccc2C1 (stereo unspecified),5.45% (inactive),26.8% (inactive),28.3% (inactive),33% (inactive),51.4% (inactive),9.2% (inactive)
CCOC(=O)CNC(=O)C(CC(C)C)NC(=O)OCc1ccccc1 (stereo unspecified),6.7% (inactive),7.9% (inactive),28.8% (inactive),5.25% (inactive),2.8% (inactive),-11% (inactive)
C=CC(Br)(CBr)CCC(Cl)C(C)C (stereo unspecified),86.2% (active),90.7% (active),90.8% (active),91.7% (active),90.3% (active),90.5% (active)
O=C1NC(=O)C2(CCC(O)C2)c2cc[n+]([O-])cc21 (stereo unspecified),-8.55% (inactive),-41.4% (inactive),-13.6% (inactive),8.25% (inactive),-25.6% (inactive),-83.8% (inactive)
CCOC(=O)C(NC(=O)c1ccccc1)(c1ccc(S(=O)(=O)Nc2onc(C)c2C)cc1)C(F)(F)F (stereo unspecified),7.3% (inactive),-8.9% (inactive),-18.9% (inactive),-12.1% (inactive),-10.6% (inactive),-4.25% (inactive)
